Screening results: PubChem, National Center for Advancing Translational Sciences (NCATS)
AmpC inh no detg = blocks E. coli AmpC beta-lactamase in detergent-free assay; P00811; AmpC nitrocefin hydrolysis, absorbance 480 nm, 0.0001% Triton; Potency, µM (series often up to 57.1 µM), actives largely listed as inhibitors; hit rate 0.52% among 330,000; further: nearly all actives have a fitted effect of over 20% in size
Target sequence (P00811 whole entry, looked up): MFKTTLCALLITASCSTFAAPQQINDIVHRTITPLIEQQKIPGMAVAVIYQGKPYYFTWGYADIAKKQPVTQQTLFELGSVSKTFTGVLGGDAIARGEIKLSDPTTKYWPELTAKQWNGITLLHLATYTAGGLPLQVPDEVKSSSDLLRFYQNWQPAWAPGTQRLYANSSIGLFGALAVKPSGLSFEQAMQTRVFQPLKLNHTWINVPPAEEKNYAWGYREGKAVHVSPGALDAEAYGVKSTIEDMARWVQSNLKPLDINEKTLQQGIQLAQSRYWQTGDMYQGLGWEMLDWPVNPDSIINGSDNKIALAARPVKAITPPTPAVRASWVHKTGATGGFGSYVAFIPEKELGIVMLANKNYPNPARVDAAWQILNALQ
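AmpC (5.3 nM in the dispensed reagent) in 20 mM phosphate pH 7.0 with 0.01% (detergent screen) or 0.0001% Triton X-100 was preincubated with compounds for 15 min at room temperature. Nitrocefin was then added from an 800 uM solution, and hydrolysis was followed at 480 nm.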
AmpC inh detg = blocks E. coli AmpC beta-lactamase in detergent assay; Potency, µM (series often up to 114 µM), most hits filed as inhibitors; P00811; hit rate 0.041% among 370,000; AID 485294; AmpC hydrolysis of nitrocefin, absorbance 480 nm, 0.01% Triton; further: nearly all actives have a fitted effect of over 25% in size
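AmpC (5.3 nM in the dispensed reagent) in 20 mM phosphate pH 7.0 with 0.01% (detergent screen) or 0.0001% Triton X-100 was preincubated with compounds for 15 min at room temperature. Nitrocefin was then added from an 800 uM solution, and hydrolysis was followed at 480 nm.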
FBPA Giardia inh = blocks Giardia fructose-bisphosphate aldolase activity. A8B2U2. purified Giardia FBPA. Potency, µM (series often up to 59.6 µM), usual class: inhibitors. hit rate 0.71% among 290,000; further: nearly all actives have a fitted effect of over 55% in size
Target sequence (A8B2U2 whole entry, looked up): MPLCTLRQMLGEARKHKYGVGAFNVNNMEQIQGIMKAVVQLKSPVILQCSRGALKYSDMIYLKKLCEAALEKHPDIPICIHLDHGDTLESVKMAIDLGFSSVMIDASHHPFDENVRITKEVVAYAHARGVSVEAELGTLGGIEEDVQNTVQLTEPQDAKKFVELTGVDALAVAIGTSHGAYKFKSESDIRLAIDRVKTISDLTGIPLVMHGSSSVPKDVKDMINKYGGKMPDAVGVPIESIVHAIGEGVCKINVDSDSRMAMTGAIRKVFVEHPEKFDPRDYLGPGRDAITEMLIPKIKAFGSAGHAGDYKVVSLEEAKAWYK
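40 nM FBPA preincubated 10 min at RT with compound (up to 57.5 uM final), then substrate plus GAPDH/TPI/NAD/arsenate coupling and diaphorase/resazurin added. Fluorescence read after 20 min at RT, 525/598 nm.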
Sm TGR inh = blocks Schistosoma mansoni thioredoxin glutathione reductase. hit rate 3% among 360,000. purified TGR, DTNB reduction, TNB absorbance 405 nm. Potency, µM (titrated, usually from 114 µM), most hits filed as inhibitors. AID 485364; further: nearly all actives have a fitted effect of over 60% in size
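Kinetic colorimetric format: TGR-catalysed, NADPH-driven DTNB reduction monitored via TNB absorbance. Enzyme dispensed at 20 nM; compound exposure 15 min at room temperature before reaction start.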
Numbers stand for hits; ! = not confirmed by another sample; [ ] = remark or other dose. An excerpt weighted towards active compounds, which were near 3.6% of everything screened. The call rests on the fitted dose curve; in most records, active means well fitted curve in the direction sought with a large enough effect; inconclusive means small, poorly fitted or top-dose-only effect, or another doubt; inactive means no such curve, though single readings can be large; an effect the other way counts as inactive or inconclusive.

Screening COc1ccccc1C1CCN(C(=O)c2cccc([N+](=O)[O-])c2)CC1 returned AmpC inh no detg inactive, AmpC inh detg inactive, FBPA Giardia inh inactive and Sm TGR inh inactive.
For C=C1CN(Cc2ccccc2)S(=O)(=O)c2ccccc21 the results were AmpC inh no detg inactive, AmpC inh detg inactive, FBPA Giardia inh inactive and Sm TGR inh 17.8µM.
For COCCN(C(=O)CCl)C(C(=O)NC1CCCCC1)c1ccccc1C (stereo not given) the results were AmpC inh no detg inactive, AmpC inh detg inactive, FBPA Giardia inh inactive and Sm TGR inh 3.55µM.
For O=C(/C=C/c1ccc(O)c(O)c1)O[C@H](Cc1ccc(O)c(O)c1)C(=O)O the results were AmpC inh no detg inconclusive, AmpC inh detg inconclusive, FBPA Giardia inh inconclusive and Sm TGR inh 3.16µM.
Screening CCN(CC(=O)Nc1ccc(C(C)=O)cc1)CC(=O)Nc1ccccc1C(F)(F)F returned AmpC inh no detg inactive, AmpC inh detg inactive, FBPA Giardia inh inactive and Sm TGR inh 31.6µM.
For CCOc1ccc(C2c3c(oc4ccccc4c3=O)C(=O)N2CCCN2CCOCC2)cc1 (stereo not given) the results were AmpC inh no detg inactive, AmpC inh detg inconclusive, FBPA Giardia inh inactive and Sm TGR inh 35.5µM.
Screening O=C1NC(=S)N(c2ccccc2)C(=O)/C1=C/c1ccco1 returned AmpC inh no detg inactive, AmpC inh detg inactive, FBPA Giardia inh inactive and Sm TGR inh 14µM.
CCOc1cc(/C=N/NC(N)=O)ccc1OC(=O)c1ccc(C)cc1 was read as AmpC inh no detg inactive, AmpC inh detg inactive, FBPA Giardia inh inactive and Sm TGR inh inactive.
Screening CC(=O)OCC1=C(C(=O)O)N2C(=O)C(NC(=O)C(C)Cn3nc(C)c(Cl)c3C)C2SC1 (stereo not given) returned AmpC inh no detg inactive, AmpC inh detg inactive, FBPA Giardia inh inactive and Sm TGR inh 28µM.
Screening COc1ccc(OC)c(C(=O)NC(CC(N)=O)c2ccc(NC(C)C)c([N+](=O)[O-])c2)c1 (stereo not given) returned AmpC inh no detg inactive, AmpC inh detg inconclusive, FBPA Giardia inh inactive and Sm TGR inh inactive.
Cc1ccc(C(=O)N2CC=C(c3ccccc3)CC2)o1 was read as AmpC inh no detg inactive, AmpC inh detg inactive and Sm TGR inh 28µM.
`O=C(/C=C/c1ccco1)N(c1ccccn1)c1ccccn1` gave AmpC inh no detg inactive[11.4 µM], AmpC inh detg inconclusive, FBPA Giardia inh inconclusive and Sm TGR inh 32µM.
O=C(O)Cc1c(Cl)ccc(Cl)c1Cl was read as FBPA Giardia inh inactive.
Screening CC(C)NC[C@H](O)c1ccc(O)c(O)c1 returned AmpC inh no detg inactive, AmpC inh detg inconclusive, FBPA Giardia inh 10µM! and Sm TGR inh 45µM.
Screening Cc1ccc(Nc2nc3ccc(C)cc3nc2-n2nc(C)cc2C)c(C)c1 returned AmpC inh detg inactive and Sm TGR inh inactive.
`CCOC(=O)N1CCC(NC(=O)c2ccc(CO)c(C(=O)NC3CCN(C(=O)OCC)CC3)c2)CC1` gave AmpC inh no detg inactive, AmpC inh detg inconclusive, FBPA Giardia inh inactive and Sm TGR inh inconclusive.
`CCn1c(SCC(=O)N/N=C/C=C\c2ccco2)nc2ccccc21` gave AmpC inh no detg inactive, AmpC inh detg inconclusive, FBPA Giardia inh inactive and Sm TGR inh 22µM.
COc1ccc2c(c1)C1=C(CC2)C(c2ccc(C)cc2)NC(=S)N1 (stereo not given) was read as AmpC inh no detg inactive, AmpC inh detg inactive, FBPA Giardia inh inactive and Sm TGR inh inactive.
For O=C(NC(=S)Nc1cccc(O)c1)c1ccco1 the results were AmpC inh no detg inactive, AmpC inh detg inactive, FBPA Giardia inh inconclusive and Sm TGR inh 7.9µM.
For COc1cc(/C=C/c2nc3ccc([N+](=O)[O-])cc3s2)ccc1OCC(=O)O the results were AmpC inh no detg inactive, AmpC inh detg inactive, FBPA Giardia inh inactive and Sm TGR inh inactive.
For O=C(COC(=O)/C=C/c1cccc(F)c1)NC1CCCCCC1 the results were AmpC inh no detg inactive.
Cc1c(Cl)cccc1NC(=O)Cn1cnc2nc3c(cc2c1=O)CCCC3 was read as AmpC inh detg inactive and Sm TGR inh inactive.
For CCCN1C(=O)S/C(=C\c2ccc(N3CCOCC3)cc2C)C1=O the results were AmpC inh no detg inactive, AmpC inh detg inactive, FBPA Giardia inh inactive and Sm TGR inh inactive.
`O=C(Nc1ccccc1)c1cc2ccccc2c(=O)s1` gave AmpC inh no detg inactive, AmpC inh detg 89µM, FBPA Giardia inh inactive and Sm TGR inh inactive.
`CCOc1cccc(-c2cc(C(=O)Nc3ccon3)c3ccccc3n2)c1` gave AmpC inh no detg 17.8µM, AmpC inh detg inactive, FBPA Giardia inh inactive and Sm TGR inh inactive.
Screening CCOc1cccc(OCCOCCN2CCCC2)c1 returned AmpC inh no detg inactive, AmpC inh detg inactive, FBPA Giardia inh inactive and Sm TGR inh inactive.
For CCCOc1ccc(C(=O)NNC(=S)NC(=O)c2ccccc2)cc1 the results were AmpC inh no detg inactive, AmpC inh detg inactive, FBPA Giardia inh inconclusive and Sm TGR inh inactive.
`O=C1CC(c2ccc3c(c2)OCCO3)Oc2ccc([N+](=O)[O-])cc21` (stereo not given) gave AmpC inh no detg inactive, AmpC inh detg inactive, FBPA Giardia inh inactive and Sm TGR inh 89.1µM.
Cc1ccc(CNC(=O)C2CCC(=O)N(CC3CCCCC3)C2)o1 (stereo not given) was read as AmpC inh no detg inactive, AmpC inh detg inconclusive, FBPA Giardia inh inactive and Sm TGR inh 28µM.
For S=C(Nc1ccc2nsnc2c1)NC1CCCCC1 the results were AmpC inh no detg inactive, AmpC inh detg inactive, FBPA Giardia inh 1.8µM and Sm TGR inh inconclusive.
For CCOc1ccc(OCC)c(NC(=O)Nc2ccc3c(c2)N(C)C(=O)CS3)c1 the results were AmpC inh no detg 1.12µM, AmpC inh detg inconclusive, FBPA Giardia inh inactive and Sm TGR inh inactive.
`O=C(NCc1ccco1)c1ccc2c(c1)N(Cc1ccc(F)cc1)C(=O)c1ccccc1S2=O` (stereo not given) gave AmpC inh detg inactive and Sm TGR inh inactive.
For Cc1ccc2c(c1)C(c1ccc(F)cc1)N(C(=O)C(C)C)CC(=O)N2 (stereo not given) the results were AmpC inh detg inactive and Sm TGR inh inactive.
S=C(c1ccc(-c2ccc(Cl)c(Cl)c2)o1)N1CCOCC1 was read as AmpC inh no detg inactive, AmpC inh detg inactive, FBPA Giardia inh inactive and Sm TGR inh 45µM.
Cc1ccc(S(=O)(=O)N(C)C)cc1NC(=O)c1cc(C(C)(C)C)nn1Cc1ccccc1 was read as AmpC inh no detg inactive, AmpC inh detg inactive, FBPA Giardia inh inactive and Sm TGR inh inactive.
Screening CCN1CCN(C(=S)c2ccc(Br)cc2)CC1 returned AmpC inh no detg inactive, AmpC inh detg inactive and Sm TGR inh inactive.
For N#Cc1c(NC2CCCCC2)nc(-c2ccco2)c2c1CCCC2 the results were AmpC inh no detg inactive, AmpC inh detg inactive, FBPA Giardia inh inactive and Sm TGR inh 35µM.
For Cc1ccc2[nH]c(=O)c(CN(CCCO)S(=O)(=O)c3c(C)ccc4nsnc34)cc2c1 the results were AmpC inh no detg inactive, AmpC inh detg inconclusive, FBPA Giardia inh inactive and Sm TGR inh inactive.
Screening CCCC(=O)Nc1ccc2c(c1)nc(CN1CCN(C(=O)OCC)CC1)n2C returned AmpC inh no detg inactive, AmpC inh detg inactive, FBPA Giardia inh inactive and Sm TGR inh inactive.
